Data as given in PubChem BioAssay AID624491 (Broad Institute, 2012).
The campaign covered roughly 1,800 compounds. About 1,400 (78%) were called active. Another 2% or so got no clear call; they are omitted. So high a share suggests a set chosen from earlier hits. Not all results are given here. Results with a measured potency or affinity are listed apart. Unmarked numbers belong to inactive results.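 How the source made its calls: active means fitted curve crossing a set activation limit at or below the highest valid dose tested; inconclusive means flat fit at 30 to 70% activation, or poor fit; inactive means the rest, including signal decreases.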

experiment: N-linked glycosylation inhibitors, luciferase reporter, dose response, D54 ERlucT cells, luminescence, cherry-picks (AID 624491); conditions: 24 h, 100% = twice neutral-control luminescence; series mostly up to 19.5 µM; activation (NLG inhibition): at the top concentration;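 further: signal gain reflects blocked N-linked glycosylation of a luciferase reporter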

Row | SMILES | activation (NLG inhibition)
1 | CCN(c1ccccc1)S(=O)(=O)c1ccc(N)c(OC)c1 | 27.8%
2 | c1ccc(CCNc2nc(-c3ccccn3)nc3ccccc23)cc1 | -27%
3 | COc1cccc(C2=NOC(C(=O)NCc3ccco3)C2)c1 (stereo not given) | -0.205% [at 5 µM]
4 | COc1ccc(C2=NOC(C(=O)NCc3ccco3)C2)cc1OC (stereo not given) | 10.5%
5 | COc1cc(CNc2ccc(O)cc2)cc(Br)c1OCc1ccccc1 | -8.22%
6 | COc1cc(C(=O)OCC(=O)c2cc(C)n(C)c2C)cc(OC)c1OC | 20.3%
7 | COc1cc(C(=O)OC2CCCCC2=O)cc(OC)c1C (stereo not given) | 41.1%
8 | CN(C)CCCN(C(=O)c1ccc(S(=O)(=O)N2CCc3ccccc3C2)cc1)c1nc2ccc(F)cc2s1 | -14.2% [at 5 µM]
9 | Cc1ccc(S(=O)(=O)N2CCCCC2CCNC(=O)C(=O)NCc2ccco2)cc1 (stereo not given) | 23.6%
10 | O=C(CSc1ncnc2nc[nH]c12)c1ccc([N+](=O)[O-])cc1 | 11.9%
11 | CCOC(=O)/C=c1/s/c(=C\c2c(OC)ccc3ccccc23)c(=O)n1CC(=O)NCC1CCCO1 (stereo not given) | 23.7%
12 | CCOC(=O)c1[nH]c(C)c(C(=O)Nc2cccc(Cl)c2C)c1C | 20.9%
13 | Cc1ccc2c(CNCc3ccccc3)cc(=O)oc2c1 | 39.2%
14 | CCOC(=O)n1c(=O)n(Cc2ccc(OC)cc2)c2ccccc21 | 8.03% [at 5 µM]
15 | FC(F)(F)c1nnc2c(Sc3ccc(Cl)cc3)nc3ccccc3n12 | 30.9%
16 | CC(=O)c1cccc(-c2ccnc3c2CC(C(=O)NCCc2ccccc2)O3)c1 (stereo not given) | 12.8%
17 | Cc1[nH]c2ccc(C(=O)OC(C)C(=O)NCc3ccccc3)cc2c1C (stereo not given) | 7.75%
18 | COc1ccc(-c2cc(-c3ccccc3)c(C#N)c(S(C)=O)n2)cc1 (stereo not given) | 1.33%
19 | C/C(CC(=O)NCc1ccc(Cl)cc1)=N\NC(=O)COc1ccc(C)cc1Br | 37.5%
20 | CC(=O)N1N=C(c2ccccc2)OC1c1ccc([N+](=O)[O-])s1 (stereo not given) | 49.5%
21 | CC1CN(C(=O)/C=C/c2ccc([N+](=O)[O-])s2)CC(C)O1 (stereo not given) | -5.48%
22 | CCOC(=O)c1c(C)c(C(=O)Nc2ccc(N(C)C)cc2)c(C)n1CC | 44.7%
23 | Cc1ccc(Nc2nc(-c3cccnc3)nc3ccccc23)cc1 | 8.8%
24 | CC(Nc1nc(-c2cccnc2)nc2ccccc12)c1ccc(F)cc1 (stereo not given) | 48.9%
25 | O=C1c2ccccc2C(=O)C12OC2c1ccc(Cl)cc1Cl (stereo not given) | 68.1%
26 | Cc1ccc2nc(SCC(=O)Nc3ccc4sc(C)nc4c3)c(C#N)cc2c1 | -4.3% [at 5 µM]
27 | CCCCCCCCCCn1c2c(c(=N)c3c1CCC3)CCC2 | 86.7%

Row | SMILES | activation (NLG inhibition)
28 | CCCn1c(=N)n(CC(=O)c2ccc([N+](=O)[O-])cc2)c2ccccc21 | 6.58%
29 | Cn1c(Cl)cnc1C1CC(=O)c2cc(Cl)ccc2O1 (stereo not given) | -17.9%
30 | COc1ccc(OC)c(/C=C/c2ccc3cccc(O)c3n2)c1 | -43%
31 | COc1ccc(NC(=O)c2cccc(Oc3ccccc3)c2)cn1 | 34.3%
32 | Cn1c(SCC(=O)c2ccccc2)ncc(C(=O)Nc2ccc(F)cc2)c1=O | 63.3%
33 | Cn1c(SCC(=O)c2ccccc2)ncc(C(=O)Nc2ccccc2)c1=O | 80.2%
34 | CCOc1ccc(Nc2nnc(SCc3nc4ccccc4c(=O)[nH]3)s2)cc1 | 117%
35 | CC1=Nc2cc(C(=O)NCC3CCCO3)ccc2Sc2ccc(Br)cc21 (stereo not given) | -2.76%
36 | CC1(C(=O)NCc2ccccc2)Cc2c(-c3ccc(C(N)=O)cc3)ccnc2O1 (stereo not given) | 36.3%
37 | CC(=O)Nc1ccc(-c2ccnc3c2CC(C)(C(=O)NCc2ccco2)O3)cc1 (stereo not given) | 38.4%
38 | CC1(C(=O)NCc2cccs2)Cc2c(-c3ccc(C(N)=O)cc3)ccnc2O1 (stereo not given) | 39.6%
39 | O=C(NCCN1C(=O)S/C(=C\c2cccc(Cl)c2Cl)C1=O)C1=COCCO1 | 44.8%
40 | CC[C@@H]1CC=C[C@H]2[C@H]1C(=O)N(Cc1ccccc1)[C@H]2c1ccoc1 | 22.8%
41 | c1ccc2[nH]c3cc4ncnc4cc3nc2c1 | 3.68%
42 | NS(=O)(=O)c1ccc(N=Nc2c(O)[nH]c3ccc(Br)cc23)cc1 | 26.4%
43 | COc1ccc(CN(C)c2ncnc3sccc23)c(OC)c1OC | 29.3%
44 | CCc1ccccc1NC(=O)Cn1nnc(C(=O)NCc2cccs2)c1N | 22.7% [at 5 µM]
45 | COc1ccc(C(=O)/C=C/c2ccccc2F)c(OC(=O)c2ccc([N+](=O)[O-])cc2)c1 | 23%
46 | O=C(NCc1ccc2c(c1)OCO2)c1cc([N+](=O)[O-])ccc1N1CCOCC1 | -15.2%
47 | CC1=C[C@@H](C)[C@@H](c2ccc(C(F)(F)F)cc2)OC1=O | 31.7%
48 | O=C(COc1ccc2c(-c3ccccc3)cc(=O)oc2c1)N[C@@H](Cc1c[nH]c2ccc(O)cc12)C(=O)O | 18.2%
49 | COc1ccc2c(c1)c1ccc3c(c1n2C)C(=O)C=CC3=O | 31.4%
50 | COc1cc2c(cc1OC)C(c1ccccc1)N(C(=O)CCl)CC2 (stereo not given) | -90.9%
51 | COc1ccc(CC(=O)NCc2ccccc2)cc1 | 49%
52 | COc1ccc(NS(=O)(=O)c2cc(NC(=O)c3nn(C)c(=O)c4ccccc34)ccc2OC)cc1 | 39.3%
53 | COc1cc2nc(NC(=O)c3ccccc3)sc(=O)c2cc1OC | -2.97%
54 | COc1ccc(C(=O)c2sc(Nc3ccccc3)nc2N)cc1OC | 26%

Row | SMILES | activation (NLG inhibition)
55 | COc1ccccc1N(C)S(=O)(=O)c1ccc(C(=O)OCC(=O)N2CCC2)cc1 | 37.2%
56 | CC1CN(C(=O)c2cc(-c3ccc(Cl)s3)nc3ccccc23)CC(C)O1 (stereo not given) | 114%
57 | O=C(c1cc(-c2cccs2)nc2ccccc12)N1CCN(c2ccccc2)CC1 | 30.5%
58 | O=C(N/N=C/c1ccc2c(c1)OCO2)c1sc2cc(Cl)ccc2c1Cl | 31.9%
59 | Oc1[nH]c(N=C2N=c3ccccc3=N2)c2ccccc12 | 623%
60 | COc1cc(/C=C2/C(=O)N(C)C(=S)N2C)ccc1OCc1cccc(F)c1 | 7.41%
61 | C(=N\Nc1nc2ccccc2[nH]1)/c1c[nH]c2ccccc12 | 22%
62 | O=C(c1cccc([N+](=O)[O-])c1)N1CCN(c2cccc(Cl)c2)CC1 | 32.1%
63 | CCOC(=O)N1CCN(C(=O)c2cccc(N3C(=O)NC4CC3(C)Oc3ccc(Cl)cc34)c2)CC1 (stereo not given) | 46.9%
64 | CCOc1ccc(C(=O)Nc2cc(-c3nc4ccccc4[nH]3)ccc2Cl)cc1[N+](=O)[O-] | 22.3%
65 | Cc1c(Cl)ccc2c(C(=O)Nc3cc(C(C)(C)C)on3)cc(-c3ccccn3)nc12 | 85.9%
66 | O=C1COc2ccc(C(=O)/C=C/c3ccccc3)cc2N1 | 22.8%
67 | O=C(Cc1ccc(Cl)cc1)Nc1ccccc1N1CCN(C(=O)c2ccccc2)CC1 | 74%
68 | COc1ccc(N2CC(C(=O)Nc3cc(C(F)(F)F)ccc3N3CCCC3)CC2=O)c(OC)c1 (stereo not given) | 60.1%
69 | NC(=O)[C@H]1CC2(CC(c3cccc(NC(=O)COc4ccc(Cl)cc4)c3)=NO2)CN1C(=O)C(c1ccccc1)c1ccccc1 (stereo not given in full) | 9.14%
70 | O=C(COc1ccc(Oc2ccccc2)cc1)NCc1cn2ccccc2n1 | 35.6%
71 | O=C(c1ccc(Cl)cc1)C(CN1CCCCC1)c1ccccc1 (stereo not given) | -93.5%
72 | Cc1cc(=O)oc2cc(OCC3CC(c4ccccc4)=NO3)ccc12 (stereo not given) | 81.1%
73 | O=C(/C=C/c1ccncc1)c1ccc2c(c1)OCCO2 | 10.3%
74 | COc1cc(/C=C/C(=O)c2ccc3c(c2)OCCO3)cc(OC)c1OC | 19.1%
75 | CC(=O)Nc1ccc(/C=C/C(=O)c2ccc3c(c2)OCCO3)cc1 | 8.38%
76 | CCOc1cc(/C=C/C(=O)c2ccc(C)cc2)ccc1OCC(=O)N(C)C | -3.96%
77 | O=C(C=Cc1ccc2c(c1)OCO2)C=Cc1ccc2c(c1)OCO2 | 3.68%
78 | C=CCOc1ccc(C2C(C#N)=C(N)N(Nc3ccccc3)C3=C2C(=O)CCC3)cc1OC (stereo not given) | 61%
79 | Cc1cc(OC(C)C)nc(NCc2ccccc2)n1 | 2.85% [at 5 µM]
80 | COc1ccc(Cn2c(=O)cc(N)n(-c3ccccc3C)c2=O)cc1 | 23.6%
81 | Cn1c(N)c(C(=O)COC(=O)c2cc(S(=O)(=O)N3CCOCC3)ccc2F)c(=O)n(C)c1=O | -21.7%

Row | SMILES | activation (NLG inhibition)
82 | CCCCCCCCCCCCCCCC[n+]1ccc(/C=N/O)cc1 | 57.2%
83 | Cc1ccc(OCCOC(=O)c2c(-c3ccccc3)noc2C)cc1 | 6.86%
84 | Cc1cc(C)c(C)c(OC(=O)c2sc(Cl)nc2C)c1 | -42.8%
85 | COc1ccc(C(=O)c2sc(Nc3ccccc3)nc2N)cc1 | 22.2%
86 | CN(C)c1ccc(/C=N/NC(=O)c2ccccc2Cl)cc1 | 37.5%
87 | CCOc1ccc(Nc2nc(Cc3nnc(SCC(=O)NCc4ccco4)n3CC)cs2)cc1 | 40.1%
88 | Cc1ccc(Cc2c(C)nc3nc(SCC(=O)NCc4ccco4)nn3c2C)cc1 | 35.5%
89 | Cc1cc2cc(CNC(=O)Cc3cccs3)ccc2n1C | -4.54%
90 | S=c1[nH]nc(-c2cc(-c3ccccc3)n[nH]2)n1/N=C/C(Br)=C/c1ccccc1 | -26.6%
91 | COC(=O)CC1COc2ccccc2N1S(=O)(=O)c1ccc(OC)cc1 (stereo not given) | 19.8%
92 | COc1ccc(F)cc1C1=CC(=O)C[C@H](c2ccc3c(c2)OCO3)C1 | 20.3%
93 | CN1CC(=O)N2C(c3ccc(Cl)cc3)c3[nH]c4ccccc4c3C[C@H]2C1=O (stereo not given in full) | 57.6%
94 | CCc1ccc(/C=N/NC(=O)c2cc(-c3ccncc3)nc3ccccc23)s1 | 38.8%
95 | COc1cc(N=Nc2cccc(S(N)(=O)=O)c2)c2ccccc2c1N | -28.1%
96 | Oc1ccc(NCc2cccs2)cc1 | -2.52%
97 | OCC1OC(n2cnc3c(=S)nc[nH]c32)CC1O (stereo not given) | 15.2%
98 | O=C(Nc1c(Cl)ccc2nsnc12)c1ccc([N+](=O)[O-])o1 | -5.17%
99 | Cc1ccc2nsnc2c1NC(=O)c1ccc([N+](=O)[O-])o1 | 0.238%
100 | Oc1ccc(N=Nc2ccccc2)o1 | 4.57%
101 | CCCCCc1ccc(OCCC[n+]2ccccc2)c(CCCCC)c1 | -7.5%
102 | Cc1noc(C)c1COc1ccccc1C(=O)N1CCN(c2cccc(C(F)(F)F)c2)CC1 | 41.9%
103 | CC1(C(=O)NCc2ccccc2)Cc2c(-c3ccccc3)ccnc2O1 (stereo not given) | 30.5%
104 | CC1(C(=O)Nc2ccc(Cl)cc2)Cc2c(-c3ccc4c(c3)OCO4)ccnc2O1 (stereo not given) | 2.48%
105 | COc1ccc(CCCNC(=O)C2(C)Cc3c(-c4ccc5c(c4)OCO5)ccnc3O2)cc1 (stereo not given) | 67.4%
